PubChem BioAssay (Tox21)
Results filed as inconclusive are left out. Activity calls are given as the source filed them. Unless noted, calls follow the shape of the full dose curve.

What was measured:
[1] = Nuclear factor erythroid 2-related factor 2/antioxidant responsive element (Nrf2/ARE) small molecule agonists: qHTS cell viability counter screen in human keratinocytes (AID 1919968; active = well fitted curve in the direction sought with a large enough effect in the repeat runs; an effect the other way counts as inactive or inconclusive; also: nearly all actives have a fitted effect of over 55% in size)
Summary of the method: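 Viability counter-screen: KeratinoSens reporter cells, DMSO-delivered compounds, 23 h at 37 C, CellTiter-Fluor fluorescence.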

[2] = Nuclear factor erythroid 2-related factor 2/antioxidant responsive element (Nrf2/ARE) small molecule agonists: luciferase reporter gene qHTS assay in human keratinocytes (AID 1919969); also: nearly all actives have a fitted effect of over 35% in size; also: potency is read from the fitted curve at half-maximal effect
[3] = molecular target: Gonadotropin-releasing hormone receptor (Homo sapiens) (UniProt P30968); assay: Human gonadotropin-releasing hormone receptor (GnRHR) small molecule agonists, calcium flux assay in GnRHR-HEK293 cells (AID 1920063); also: nearly all actives have a fitted effect of over 35% in size
Gonadotropin-releasing hormone receptor (Homo sapiens), sequence (P30968 whole entry, looked up): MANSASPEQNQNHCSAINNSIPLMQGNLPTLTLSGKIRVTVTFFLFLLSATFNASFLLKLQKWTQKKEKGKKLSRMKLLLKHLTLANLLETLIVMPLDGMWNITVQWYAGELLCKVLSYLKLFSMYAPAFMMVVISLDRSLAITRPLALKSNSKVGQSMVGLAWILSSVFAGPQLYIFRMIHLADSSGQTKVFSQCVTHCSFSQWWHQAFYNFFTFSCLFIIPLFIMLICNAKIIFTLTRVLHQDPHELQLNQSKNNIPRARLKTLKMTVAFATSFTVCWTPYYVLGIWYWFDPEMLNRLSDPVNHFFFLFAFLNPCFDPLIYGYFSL
Summary of the method: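 Tox21-format agonist screen using human GnRHR-expressing HEK293 cells and a fluorescent calcium dye; kinetic 3-min fluorescence reading after compound addition, 15-point concentration series run in triplicate.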

[4] = molecular target: KiSS-1 receptor (Homo sapiens) (UniProt Q969F8); assay: Human kisspeptin (KISS1R) small molecule agonists, calcium flux assay in KISS1R-HEK293 cells (AID 1920064; active = well fitted curve in the direction sought with a large enough effect in the repeat runs; an effect the other way counts as inactive or inconclusive)
KiSS-1 receptor (Homo sapiens), sequence (Q969F8 whole entry, looked up): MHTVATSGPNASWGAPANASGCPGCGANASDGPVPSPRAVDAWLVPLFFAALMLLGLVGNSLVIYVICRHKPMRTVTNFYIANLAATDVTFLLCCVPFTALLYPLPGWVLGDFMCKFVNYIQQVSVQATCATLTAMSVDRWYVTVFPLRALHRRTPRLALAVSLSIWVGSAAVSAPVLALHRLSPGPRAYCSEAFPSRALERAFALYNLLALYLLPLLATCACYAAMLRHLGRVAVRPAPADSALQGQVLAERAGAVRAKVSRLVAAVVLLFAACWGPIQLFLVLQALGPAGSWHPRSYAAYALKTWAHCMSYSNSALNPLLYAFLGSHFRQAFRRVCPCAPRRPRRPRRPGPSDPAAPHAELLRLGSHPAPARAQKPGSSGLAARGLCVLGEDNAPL
Summary of the method: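 Intracellular calcium mobilization in KISS1R-HEK293 cells was recorded by fluorescence (Ex/Em 480/540) for 3 min following compound addition to cells pre-loaded 1 h with calcium dye.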

[5] = G protein-coupled receptor (GPCR) small molecule agonists, calcium flux assay: HEK293 wild type cell line counter screen (AID 1920065)
Summary of the method: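 In this agonist-mode screen, ATP is the positive control and DMSO the vehicle. Cells grow 18 h before a 1 h dye incubation at 37 C; signal is taken at Ex/Em 480/540 over 3 min.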

[6] = p53 small molecule agonists, cell-based qHTS assay with human liver microsomes (AID 1963577);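 also: p53 response element beta-lactamase reporter cells with liver microsomes plus NADPH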
Summary of the method: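 In this qHTS, p53 response-element beta-lactamase cells receive test compound together with a microsome/NADPH activating system (0.5 mg/mL final each) and are incubated 16 h at 37 C before LiveBLAzer fluorescence detection.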

[7] = p53 small molecule agonists, cell-based qHTS assay with rat liver microsomes (AID 1963578)
Summary of the method: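 Agonist mode in p53RE-bla reporter cells, with compounds co-incubated 16 h at 37 C alongside 0.5 mg/mL rat liver microsomes and 0.5 mg/mL NADPH (final), followed by a 2 h LiveBLAzer detection step.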

[8] = p53 small molecule agonists, cell-based qHTS assay with human liver microsomes: qHTS cell viability counter screen (AID 1963579); also: nearly all actives have a fitted effect of over 45% in size
Summary of the method: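 Metabolically activated exposure: compounds, human liver microsomes and NADPH (0.5 mg/mL final apiece) were added to p53RE-bla cells seeded 5 h earlier, left 16 h at 37 C, and then assessed for viability by CellTiter-Glo luminescence.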

[9] = p53 small molecule agonists, cell-based qHTS assay with rat liver microsomes: qHTS cell viability counter screen (AID 1963580); also: nearly all actives have a fitted effect of over 45% in size
Summary of the method: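 In HCT-116 cells carrying a p53 response element-bla reporter, compounds were metabolically activated in situ by rat liver microsomes with NADPH over 16 h. Cell ATP content then served as the cytotoxicity measure.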

[10] = p53 small molecule agonists, cell-based qHTS assay: qHTS cell viability counter screen (AID 1963581); also: nearly all actives have a fitted effect of over 45% in size
Summary of the method: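 Compounds are pinned onto HCT-116 p53RE-bla cells and left 16 h at 37 C. Following the reporter FRET read, ATP is quantified by CellTiter-Glo luminescence after 30 min at room temperature.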

[11] = p53 small molecule agonists, cell-based qHTS assay (AID 1963582; active = well fitted activation curve with a large enough effect in the signal ratio in the repeat runs, not every such curve was filed as active; the % refers to the signal ratio)
Summary of the method: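 Agonist activity was scored from beta-lactamase FRET fluorescence in p53RE-bla cells treated 16 h at 37 C with compounds in DMSO, substrate incubation being 2 h at room temperature.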

[12] = molecular target: Muscarinic acetylcholine receptor M1 (Homo sapiens) (UniProt P11229); assay: Cholinergic receptor muscarinic 1 (CHRM1) small molecule antagonists, cell-based qHTS assay (AID 1963588); also: nearly all actives have a fitted effect of over 40% in size
Muscarinic acetylcholine receptor M1 (Homo sapiens), sequence (P11229 whole entry, looked up): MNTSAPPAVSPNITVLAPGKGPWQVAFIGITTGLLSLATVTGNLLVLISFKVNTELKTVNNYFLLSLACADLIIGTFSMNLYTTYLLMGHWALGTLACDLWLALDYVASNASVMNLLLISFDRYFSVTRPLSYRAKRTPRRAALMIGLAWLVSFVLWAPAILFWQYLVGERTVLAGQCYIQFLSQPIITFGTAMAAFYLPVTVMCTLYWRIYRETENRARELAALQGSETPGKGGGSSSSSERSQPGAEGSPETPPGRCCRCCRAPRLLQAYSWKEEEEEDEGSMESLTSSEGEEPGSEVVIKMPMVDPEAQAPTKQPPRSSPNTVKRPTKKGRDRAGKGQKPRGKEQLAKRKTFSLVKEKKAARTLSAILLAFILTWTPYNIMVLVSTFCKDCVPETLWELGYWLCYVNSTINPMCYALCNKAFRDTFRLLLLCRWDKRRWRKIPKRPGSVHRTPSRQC
Summary of the method: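 CHRM1-CHO calcium-flux assay, antagonist mode. Cells were seeded 18 h, dye-loaded 1 h at 37 C and given compound for 5 min at RT, then acetylcholine was added at 50nM. FDSS fluorescence was read 3 min; 15 concentrations, three runs.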

[13] = molecular target: Muscarinic acetylcholine receptor M1 (Homo sapiens) (UniProt P11229); assay: Cholinergic receptor muscarinic 1 (CHRM1) small molecule agonists, cell-based qHTS assay (AID 1963589); also: nearly all actives have a fitted effect of over 35% in size
Summary of the method: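 Stable CHRM1-CHO cells (human receptor) were incubated 18 h, dye-loaded for 1 h at 37 C and exposed to test compounds for agonist activity, with calcium-dependent fluorescence followed kinetically.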

[14] = cAMP Responsive Elements (CRE) small molecule antagonists, cell-based qHTS assay (AID 1963591; active = well fitted inhibition curve with a large enough effect in the signal ratio in the repeat runs, not every such curve was filed as active; the % refers to the signal ratio)
Summary of the method: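 qHTS in CRE-bla HEK 293T cells: compound in DMSO, then 0.25 uM NKH477 (final), 3 h at 37 °C/5% CO2; beta-lactamase FRET read-out after 2 h substrate incubation.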

[15] = molecular target: Beta-2 adrenergic receptor (Homo sapiens) (UniProt P07550); assay: Adrenergic beta2 receptor (ADRB2) small molecule antagonists, cell-based qHTS assay (AID 1963592); also: series mostly up to about 92 µM; nearly all actives have a fitted effect of over 50% in size
Beta-2 adrenergic receptor (Homo sapiens), sequence (P07550 whole entry, looked up): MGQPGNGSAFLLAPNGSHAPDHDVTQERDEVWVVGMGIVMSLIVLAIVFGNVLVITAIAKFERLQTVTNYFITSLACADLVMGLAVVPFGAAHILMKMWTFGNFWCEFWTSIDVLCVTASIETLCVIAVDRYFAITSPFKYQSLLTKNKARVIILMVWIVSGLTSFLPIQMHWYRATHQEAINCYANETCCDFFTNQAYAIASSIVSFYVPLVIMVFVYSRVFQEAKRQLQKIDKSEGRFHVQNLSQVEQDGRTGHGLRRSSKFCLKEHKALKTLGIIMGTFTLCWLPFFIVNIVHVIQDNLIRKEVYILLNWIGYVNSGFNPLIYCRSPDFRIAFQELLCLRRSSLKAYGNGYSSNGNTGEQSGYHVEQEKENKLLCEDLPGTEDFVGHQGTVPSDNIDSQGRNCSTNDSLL
Summary of the method: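 Cells (CHO, stable ADRB2 overexpression) incubated 18-20hr at 37C; compounds added from DMSO; agonist mix (1nM isoproterenol, 100uM IBMX, 25uM Ro-20-1724) added; 0.5hr RT; d2-cAMP and anti-cAMP-cryptate added; 1hr RT; 665/615 nm read.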

[16] = molecular target: Beta-2 adrenergic receptor (Homo sapiens) (UniProt P07550); assay: Adrenergic beta2 receptor (ADRB2) small molecule agonists, cell-based qHTS assay (AID 1963593);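 also: CHO cells stably overexpressing human ADRB2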
Summary of the method: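 CHO cells stably over-expressing ADRB2 were plated overnight at 37C, then dosed with compounds plus a stimulation mix containing 100uM IBMX and 25uM Ro-20-1724 for 0.5hr at room temperature. cAMP was measured by HTRF competition, 1hr.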

[17] = molecular target: D(2) dopamine receptor (Homo sapiens) (UniProt P14416); assay: Dopamine D2 receptor (DRD2) small molecule agonists, cell-based qHTS assay (AID 1963594); also: nearly all actives have a fitted effect of over 35% in size
D(2) dopamine receptor (Homo sapiens), sequence (P14416 whole entry, looked up): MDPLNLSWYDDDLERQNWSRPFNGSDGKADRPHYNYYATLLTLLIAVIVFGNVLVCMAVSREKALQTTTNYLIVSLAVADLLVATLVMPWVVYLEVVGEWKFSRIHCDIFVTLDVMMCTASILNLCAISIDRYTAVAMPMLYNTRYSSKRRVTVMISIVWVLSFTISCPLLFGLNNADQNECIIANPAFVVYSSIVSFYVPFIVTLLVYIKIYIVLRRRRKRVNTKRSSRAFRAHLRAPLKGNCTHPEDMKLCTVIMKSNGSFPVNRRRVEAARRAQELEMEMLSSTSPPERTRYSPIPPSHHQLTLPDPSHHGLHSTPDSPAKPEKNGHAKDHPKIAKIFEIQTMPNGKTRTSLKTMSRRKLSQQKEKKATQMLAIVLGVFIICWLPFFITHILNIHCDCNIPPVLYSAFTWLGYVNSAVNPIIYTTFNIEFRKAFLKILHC
Summary of the method: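 HEK293 cells stably expressing DRD2 were cultured 24 h at 37 C, then given Ro20-1724 (0.1 mM final) and compounds for 10 min at room temperature. NKH477 (200nM) was then added for 30 min. cAMP was read by HTRF.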

[18] = molecular target: D(2) dopamine receptor (Homo sapiens) (UniProt P14416); assay: Dopamine D2 receptor (DRD2) small molecule antagonists, cell-based qHTS assay (AID 1963595; active = well fitted inhibition curve with a large enough effect in the signal ratio in the repeat runs, with a control signal flat; the % refers to the signal ratio)
Summary of the method: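 DRD2-HEK293; 0.1 mM Ro20-1724; cpd 10 min RT; NKH477 200 nM + quinpirole 12 nM, 30 min RT; HTRF cAMP (cAMP-d2/anti-cAMP cryptate), 665/620 nm ratio after 1 h.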

[19] = cAMP Responsive Elements (CRE) small molecule agonists, cell-based qHTS assay (AID 1963590)
Summary of the method: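 FRET-based beta-lactamase readout (LiveBLAzer B/G, 2 h RT) quantified CRE activation in HEK 293T CRE-bla cells after 3 h treatment with DMSO-dissolved compounds.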

[20] = molecular target: 5-hydroxytryptamine receptor 2A (Homo sapiens) (UniProt P28223); assay: 5-hydroxytryptamine receptor 2A (HTR2A) small molecule agonists, cell-based qHTS assay (AID 1963587); also: nearly all actives have a fitted effect of over 30% in size
5-hydroxytryptamine receptor 2A (Homo sapiens), sequence (P28223 whole entry, looked up): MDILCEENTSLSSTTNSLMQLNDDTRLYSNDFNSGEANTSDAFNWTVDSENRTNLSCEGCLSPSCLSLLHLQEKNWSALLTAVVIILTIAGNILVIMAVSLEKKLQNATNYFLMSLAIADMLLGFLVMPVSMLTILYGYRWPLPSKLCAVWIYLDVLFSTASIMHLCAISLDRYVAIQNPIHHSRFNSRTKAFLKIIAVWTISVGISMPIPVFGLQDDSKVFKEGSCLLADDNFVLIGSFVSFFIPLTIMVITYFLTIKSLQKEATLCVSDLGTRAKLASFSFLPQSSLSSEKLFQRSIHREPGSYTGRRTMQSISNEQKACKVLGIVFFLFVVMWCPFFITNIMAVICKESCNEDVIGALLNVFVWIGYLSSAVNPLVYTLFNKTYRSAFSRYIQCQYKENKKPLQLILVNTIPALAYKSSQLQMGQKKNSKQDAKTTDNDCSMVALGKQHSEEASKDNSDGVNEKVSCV
Summary of the method: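 HTR2A-CHO cells, plated 18 h at 37 C/5% CO2, dye-loaded 1 h at 37 C; compounds in DMSO added by pin tool (agonist mode). Intracellular calcium flux read as kinetic fluorescence on FDSS over 2 min at 1 s intervals.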

Measured: Potency

O=C1c2ccccc2C(=O)c2cc(O)ccc21
inactive: [1] | [2] | [3] | [4] | [5] | [6] | [7] | [8] | [9] | [10] | [11] | [12] | [13] | [14] | [15] | [16] | [17] | [18]

CC(C)(C)C(=O)C(=O)O
inactive: [1] | [2] | [3] | [4] | [5] | [6] | [7] | [8] | [9] | [10] | [11] | [13] | [19] | [14] | [15] | [17] | [18]

CC(C)(C)NCC(O)COc1cccc2c1C[C@H](O)[C@H](O)C2 (stereo not given in full)
inactive: [1] | [2] | [3] | [4] | [5] | [6] | [7] | [8] | [9] | [10] | [11] | [19] | [14]

CCCCCCOc1ccc(N)cc1
inactive: [1] | [3] | [4] | [5] | [6] | [7] | [8] | [9] | [10] | [11] | [12] | [13] | [14] | [15] | [16] | [17] | [18]
active: [2] 21.7 µM

O=[N+]([O-])c1ccc(F)c(Cl)c1
inactive: [1] | [2] | [3] | [4] | [5] | [6] | [7] | [8] | [9] | [10] | [11] | [20] | [13] | [19] | [14] | [17] | [18]

CC(CC(=O)O)CC(C)(C)C (stereo not given)
inactive: [1] | [2] | [3] | [4] | [5] | [6] | [7] | [8] | [9] | [10] | [11] | [20] | [19] | [14] | [15] | [17] | [18]

O=C(O)CP(=O)(O)O
inactive: [1] | [2] | [3] | [4] | [5] | [6] | [7] | [8] | [9] | [10] | [11] | [20] | [13] | [19] | [14] | [15] | [17] | [18]

COc1cccc([C@H](O)C2CCN(CCc3ccc(F)cc3)CC2)c1OC
inactive: [1] | [2] | [3] | [4] | [5] | [6] | [7] | [8] | [9] | [10] | [11] | [12] | [13] | [19] | [14] | [15] | [17] | [18]

CCCCCC[C@@H](CCC)C(=O)O
inactive: [1] | [2] | [3] | [4] | [5] | [6] | [7] | [8] | [9] | [10] | [11] | [12] | [13] | [19] | [14] | [15] | [16] | [17] | [18]

O=[N+]([O-])c1cccc(S(=O)(=O)NCCNS(=O)(=O)c2cccc([N+](=O)[O-])c2)c1
inactive: [1] | [2] | [3] | [4] | [5] | [6] | [7] | [8] | [9] | [10] | [11] | [20] | [13] | [14] | [15] | [16] | [17]

COc1ccc(C(C)=O)cc1
inactive: [1] | [2] | [3] | [4] | [5] | [6] | [7] | [8] | [9] | [10] | [11] | [20] | [13] | [19] | [14] | [15] | [16] | [18]

COc1ccc(CCN(C)CCCC(C#N)(c2cc(OC)c(OC)c(OC)c2)C(C)C)cc1OC (stereo not given)
inactive: [1] | [2] | [3] | [4] | [5] | [6] | [7] | [8] | [9] | [10] | [11] | [13] | [19] | [15] | [18]

COc1cc(C(=O)OC(COCCC(C)C)CN2CCOCC2)cc(OC)c1OC (stereo not given)
inactive: [1] | [2] | [3] | [4] | [5] | [6] | [7] | [8] | [9] | [10] | [11] | [20] | [12] | [13] | [18]

O=C(CCOCCOCCOCCOCCC(=O)Nc1c(I)cc(I)c(C(=O)O)c1I)Nc1c(I)cc(I)c(C(=O)O)c1I
inactive: [1] | [2] | [3] | [4] | [5] | [6] | [7] | [8] | [9] | [10] | [11] | [20] | [12] | [14] | [15] | [16] | [17] | [18]

Cc1cc(C)c(O)c(C(C)(C)C)c1
inactive: [1] | [2] | [3] | [4] | [5] | [6] | [7] | [8] | [9] | [10] | [11] | [13] | [14] | [15] | [16] | [17] | [18]
